# Test results taken from the supplement of paper PMC4022240.
# ± gives the standard deviation.
# T1: HaloTag-ATRX ADD domain (163-292)
# T1 chain: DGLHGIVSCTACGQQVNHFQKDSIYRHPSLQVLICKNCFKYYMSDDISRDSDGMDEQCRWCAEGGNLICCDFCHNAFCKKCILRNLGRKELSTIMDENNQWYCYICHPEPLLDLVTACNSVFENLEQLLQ
# Columns and labels:
# Assay in all cases: peptide microarray binding signal (635 nm), min-max normalized on array (fraction of array maximum); higher = stronger binding
# [1] = biological target: T1, HaloTag-ATRX ADD domain (163-292)
# Procedure, shortened: (§1)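 Within each library, mean intensities of triplicate spots were min-max scaled to give the binding signal. The spots were histone 13-mer peptide–cellulose conjugates on nitrocellulose with a Cy3 tracer, blocked overnight at 4°C. They were then probed for 1 h at 4°C using biotin-labelled HaloTag reader fusions (10 nM to 1 μM) with streptavidin-Alexa Fluor 647 or rabbit histone antibodies (1:10,000 to 1:2,000) with anti-rabbit Alexa 647, and scanned at 635 nm for signal and 532 nm for misprints on an Axon GenePix 4000B.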
# [2] = biological target: HaloTag-ING2 PHD (mouse Ing2 200-280)
# Procedure, shortened: as §1
# [3] = biological target: anti-H3K4me3 antibody ab8580
# Procedure, shortened: as §1
# [4] = biological target: anti-H3K9me3 antibody ab8898
# Procedure, shortened: as §1
# [5] = peptide region: H4 38-50, peptide modifications: H4K44me3 H4R45me2a, binder concentration: 1:2,000 dilution
# [6] = peptide region: H4 38-50, peptide modifications: H4K44me3 H4R45me2a, binder concentration: 1:10,000 dilution
# [7] = peptide region: H4 38-50, peptide modifications: H4K44me3 H4R45me2s, binder concentration: 1:2,000 dilution
# [8] = peptide region: H4 38-50, peptide modifications: H4K44me3 H4R45me2s, binder concentration: 1:10,000 dilution
# [9] = peptide region: H4 38-50, peptide modifications: H4K44me2 H4R45me2a, binder concentration: 1:2,000 dilution
# [10] = peptide region: H4 38-50, peptide modifications: H4K44me2 H4R45me2a, binder concentration: 1:10,000 dilution
# [11] = peptide region: H4 53-65, binder concentration: 1:2,000 dilution
# [12] = peptide region: H4 53-65, binder concentration: 1:10,000 dilution
# [13] = peptide region: H4 38-50, peptide modifications: H4K44me2 H4R45me2s, binder concentration: 1:2,000 dilution
# [14] = peptide region: H4 38-50, peptide modifications: H4K44me2 H4R45me2s, binder concentration: 1:10,000 dilution
binder,measurement,setting,value
ARRGGVKRISGLI [H4 38-50 A R R G G V Kme3 Rme2a I S G L I],peptide microarray binding signal,"[1]; peptide region: H4 38-50, peptide modifications: H4K44me3 H4R45me2a, binder concentration: 50 nM",0.00524 ± 0.00017
same,peptide microarray binding signal,"[1]; peptide region: H4 38-50, peptide modifications: H4K44me3 H4R45me2a, binder concentration: 500 nM",0.00852 ± 0.00069
same,peptide microarray binding signal,"[2]; peptide region: H4 38-50, peptide modifications: H4K44me3 H4R45me2a, binder concentration: 10 nM",0.0304 ± 0.0024
same,peptide microarray binding signal,"[2]; peptide region: H4 38-50, peptide modifications: H4K44me3 H4R45me2a, binder concentration: 100 nM",0.0612 ± 0.0075
same,peptide microarray binding signal,[3]; [5],0.0239 ± 0.0068
same,peptide microarray binding signal,[3]; [6],0.016 ± 0.00029
same,peptide microarray binding signal,[4]; [5],0.0197 ± 0.0016
same,peptide microarray binding signal,[4]; [6],0.009686 ± 5.3e-05
ARRGGVKRISGLI [H4 38-50 A R R G G V Kme3 Rme2s I S G L I],peptide microarray binding signal,"[1]; peptide region: H4 38-50, peptide modifications: H4K44me3 H4R45me2s, binder concentration: 50 nM",0.00533 ± 8.8e-05
same,peptide microarray binding signal,"[1]; peptide region: H4 38-50, peptide modifications: H4K44me3 H4R45me2s, binder concentration: 500 nM",0.0131 ± 0.0006
same,peptide microarray binding signal,"[2]; peptide region: H4 38-50, peptide modifications: H4K44me3 H4R45me2s, binder concentration: 10 nM",0.0355 ± 0.0027
same,peptide microarray binding signal,"[2]; peptide region: H4 38-50, peptide modifications: H4K44me3 H4R45me2s, binder concentration: 100 nM",0.0541 ± 0.0061
same,peptide microarray binding signal,[3]; [7],0.0265 ± 0.0032
same,peptide microarray binding signal,[3]; [8],0.0193 ± 0.0017
same,peptide microarray binding signal,[4]; [7],0.0291 ± 0.0028
same,peptide microarray binding signal,[4]; [8],0.0206 ± 0.0014
ARRGGVKRISGLI [H4 38-50 A R R G G V Kme2 Rme2a I S G L I],peptide microarray binding signal,"[1]; peptide region: H4 38-50, peptide modifications: H4K44me2 H4R45me2a, binder concentration: 50 nM",0.00665 ± 0.0002
same,peptide microarray binding signal,"[1]; peptide region: H4 38-50, peptide modifications: H4K44me2 H4R45me2a, binder concentration: 500 nM",0.00881 ± 0.00022
same,peptide microarray binding signal,"[2]; peptide region: H4 38-50, peptide modifications: H4K44me2 H4R45me2a, binder concentration: 10 nM",0.00859 ± 0.00016
same,peptide microarray binding signal,"[2]; peptide region: H4 38-50, peptide modifications: H4K44me2 H4R45me2a, binder concentration: 100 nM",0.0109 ± 0.00048
same,peptide microarray binding signal,[3]; [9],0.00187 ± 6e-05
same,peptide microarray binding signal,[3]; [10],0.00371 ± 0.00016
same,peptide microarray binding signal,[4]; [9],0.00208 ± 4.3e-05
same,peptide microarray binding signal,[4]; [10],0.00265 ± 9.3e-05
ETRGVLKVFLENV [H4 53-65 E T R G V L K V F L E N V],peptide microarray binding signal,"[1]; peptide region: H4 53-65, binder concentration: 50 nM",0.00282 ± 3.2e-05
same,peptide microarray binding signal,"[1]; peptide region: H4 53-65, binder concentration: 500 nM",0.003334 ± 2.5e-05
same,peptide microarray binding signal,"[2]; peptide region: H4 53-65, binder concentration: 10 nM",0.00639 ± 0.00028
same,peptide microarray binding signal,"[2]; peptide region: H4 53-65, binder concentration: 100 nM",0.00461 ± 7.6e-05
same,peptide microarray binding signal,[3]; [11],0.00121 ± 3.5e-05
same,peptide microarray binding signal,[3]; [12],0.00188 ± 3.5e-05
same,peptide microarray binding signal,[4]; [11],0.00068 ± 1e-05
same,peptide microarray binding signal,[4]; [12],0.001211 ± 1.2e-05
ARRGGVKRISGLI [H4 38-50 A R R G G V Kme2 Rme2s I S G L I],peptide microarray binding signal,"[1]; peptide region: H4 38-50, peptide modifications: H4K44me2 H4R45me2s, binder concentration: 50 nM",0.00586 ± 0.00025
same,peptide microarray binding signal,"[1]; peptide region: H4 38-50, peptide modifications: H4K44me2 H4R45me2s, binder concentration: 500 nM",0.0125 ± 0.00027
same,peptide microarray binding signal,"[2]; peptide region: H4 38-50, peptide modifications: H4K44me2 H4R45me2s, binder concentration: 10 nM",0.0175 ± 0.00042
same,peptide microarray binding signal,"[2]; peptide region: H4 38-50, peptide modifications: H4K44me2 H4R45me2s, binder concentration: 100 nM",0.0397 ± 0.019
same,peptide microarray binding signal,[3]; [13],0.00361 ± 0.00025
same,peptide microarray binding signal,[3]; [14],0.00611 ± 0.00033
same,peptide microarray binding signal,[4]; [13],0.0037 ± 0.00027
same,peptide microarray binding signal,[4]; [14],0.00484 ± 0.00089
